Reference: PubChem BioAssay (EPA / NIEHS)
“And” between values parts separate entries of the source, which are not always exact repeats. Equal values may be shown once. Some structures have more than one record in an assay (separate samples or runs), and their calls can disagree. The source made the active and inactive calls. Rule for the calls: active = hit-call score of the fitted dose curve at least 0.9, where 1 is the maximum; inactive = score below 0.9.

Experiments:
[1] = ATG_GRE_CIS: Attagene CIS-FACTORIAL HepG2 Assay for human Glucocorticoid Response Elements (GRE) (AID 2282947); details: HepG2 GRE cis-reporter, Attagene multiplex mRNA; actives raise or lower the signal
How it was run: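 Fluorescence intensity of reporter-specific cDNA fragments, separated by capillary electrophoresis, provides the signal. Constructs carry cis-regulating promoters in transiently transfected HepG2 liver cells; 24 h incubation; fitting is bidirectional against DMSO.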

[2] = ATG_ISRE_CIS: Attagene CIS-FACTORIAL HepG2 Assay for human Interferon Regulatory Factor 1 (IRF1) binding to an Interferon-Stimulated Response Element (ISRE) (AID 2282948); details: HepG2 ISRE cis-reporter (Attagene), mRNA transcription readout; actives raise or lower the signal
How it was run: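 Uses HepG2 liver cells transfected with cis-regulated reporters and measures mRNA 24 h post-dosing through RT-PCR, primer-extension labelling and capillary electrophoresis, with DMSO as negative control.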

[3] = ATG_M_32_CIS: Attagene CIS-FACTORIAL HepG2 Assay for M32 Transcription Factor (Internal Marker) (AID 2282949); details: HepG2 Attagene cis-factorial M32 reporter, mRNA; actives raise or lower the signal;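 note: background control marker of the multiplexed CIS panel rather than a real target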
How it was run: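 HepG2 human liver cells transiently transfected with cis-promoter-driven multiple reporter transcription units, dosed 24 h. Reporter mRNA quantified by RT-PCR, FAM-labelled primer extension, HpaI digest and capillary electrophoresis; bidirectional fit versus DMSO baseline.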

[4] = ATG_M_06_CIS: Attagene CIS-FACTORIAL HepG2 Assay for M06 Transcription Factor (Internal Marker) (AID 2282950); details: HepG2 Attagene CIS-FACTORIAL M06 internal marker reporter; actives raise or lower the signal
How it was run: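 Fluorescence-labelled RT-PCR products from cis-promoter reporter units, cut with HpaI and resolved by capillary electrophoresis, give the signal. Cells are human HepG2, dosed for 24 h. Serves as background control, fitted relative to DMSO.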

[5] = molecular target: Hypoxia-inducible factor 1-alpha (Homo sapiens) (UniProt Q16665); test: ATG_HIF1a_CIS: Attagene CIS-FACTORIAL HepG2 Assay for human Hypoxia Inducible Factor 1 (HIF1A) (AID 2282951); details: HepG2 Attagene cis-factorial HIF1a reporter transcription; actives raise or lower the signal
Sequence of Hypoxia-inducible factor 1-alpha (Homo sapiens) (Q16665 whole entry, looked up): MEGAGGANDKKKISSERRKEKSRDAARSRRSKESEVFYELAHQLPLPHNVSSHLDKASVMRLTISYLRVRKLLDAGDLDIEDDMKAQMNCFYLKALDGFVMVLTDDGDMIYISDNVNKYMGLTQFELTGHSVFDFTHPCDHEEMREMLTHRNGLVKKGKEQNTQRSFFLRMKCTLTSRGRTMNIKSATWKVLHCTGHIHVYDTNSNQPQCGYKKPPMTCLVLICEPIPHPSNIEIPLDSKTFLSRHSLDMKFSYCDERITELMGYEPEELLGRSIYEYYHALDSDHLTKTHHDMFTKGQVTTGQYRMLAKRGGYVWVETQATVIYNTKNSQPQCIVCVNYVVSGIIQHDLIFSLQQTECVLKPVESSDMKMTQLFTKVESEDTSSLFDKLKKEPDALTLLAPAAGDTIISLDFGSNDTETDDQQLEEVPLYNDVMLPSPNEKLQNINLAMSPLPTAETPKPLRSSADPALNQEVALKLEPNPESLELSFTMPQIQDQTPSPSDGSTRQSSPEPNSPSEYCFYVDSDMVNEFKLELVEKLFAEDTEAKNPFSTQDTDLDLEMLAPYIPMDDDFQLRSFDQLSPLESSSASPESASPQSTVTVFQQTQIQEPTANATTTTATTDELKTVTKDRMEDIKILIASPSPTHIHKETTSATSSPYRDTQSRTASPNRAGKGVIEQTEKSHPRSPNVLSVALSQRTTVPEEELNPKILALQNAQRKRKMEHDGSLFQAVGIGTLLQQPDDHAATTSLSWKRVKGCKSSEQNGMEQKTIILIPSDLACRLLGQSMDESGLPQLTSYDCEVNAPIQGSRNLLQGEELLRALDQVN
How it was run: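 RT-PCR/capillary electrophoresis fluorescence readout of reporter transcripts from endogenous-TF-driven cis elements in transfected HepG2 cells, 24 h exposure; activity fitted in both directions against DMSO controls.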

[6] = molecular target: Hepatocyte nuclear factor 6 (Homo sapiens) (UniProt Q9UBC0); test: ATG_HNF6_CIS: Attagene CIS-FACTORIAL HepG2 Assay for human Hepatocyte Nuclear Factor 6 (HNF6) (AID 2282952); details: HepG2 Attagene cis-factorial HNF6 reporter transcription; actives raise or lower the signal
Sequence of Hepatocyte nuclear factor 6 (Homo sapiens) (Q9UBC0 whole entry, looked up, the tested form may be a part): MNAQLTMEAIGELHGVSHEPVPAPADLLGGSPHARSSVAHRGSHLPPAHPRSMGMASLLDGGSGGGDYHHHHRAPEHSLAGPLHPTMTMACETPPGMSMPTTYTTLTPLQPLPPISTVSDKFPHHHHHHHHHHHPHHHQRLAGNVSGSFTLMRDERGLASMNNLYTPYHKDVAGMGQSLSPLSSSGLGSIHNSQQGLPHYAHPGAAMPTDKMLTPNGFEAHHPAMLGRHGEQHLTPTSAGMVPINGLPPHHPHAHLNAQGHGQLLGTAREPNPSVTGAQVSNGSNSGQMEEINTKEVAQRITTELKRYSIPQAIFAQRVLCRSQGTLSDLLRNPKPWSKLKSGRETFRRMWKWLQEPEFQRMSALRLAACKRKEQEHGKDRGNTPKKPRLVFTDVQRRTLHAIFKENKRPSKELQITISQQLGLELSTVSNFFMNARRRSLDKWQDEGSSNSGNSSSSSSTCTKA
How it was run: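 First, HepG2 cells were transfected with the multiplexed cis reporter library and dosed with chemical for 24 h. Next, RNA was reverse-transcribed, PCR-amplified and fluorescently labelled. Finally, HpaI-digested fragments were read by capillary electrophoresis.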

[7] = ATG_MRE_CIS: Attagene CIS-FACTORIAL HepG2 Assay for human Metal Responsive Element (MRE) (AID 2282954); details: HepG2 MRE cis-reporter transcription, Attagene multiplex; actives raise or lower the signal
How it was run: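 Measured here is mRNA induction from an MRE cis-element reporter in HepG2 after 24 h, quantified by fluorescence of labelled RT-PCR products on capillary electrophoresis; gain- and loss-of-signal fits use DMSO as baseline.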

[8] = molecular target: Paired box protein Pax-6 (Homo sapiens) (UniProt P26367); test: ATG_Pax6_CIS: Attagene CIS-FACTORIAL HepG2 Assay for human Paired Box 6 (PAX6) (AID 2282956); details: HepG2 CIS-FACTORIAL PAX6 reporter transcription, RNA readout; actives raise or lower the signal
Sequence of Paired box protein Pax-6 (Homo sapiens) (P26367 whole entry, looked up): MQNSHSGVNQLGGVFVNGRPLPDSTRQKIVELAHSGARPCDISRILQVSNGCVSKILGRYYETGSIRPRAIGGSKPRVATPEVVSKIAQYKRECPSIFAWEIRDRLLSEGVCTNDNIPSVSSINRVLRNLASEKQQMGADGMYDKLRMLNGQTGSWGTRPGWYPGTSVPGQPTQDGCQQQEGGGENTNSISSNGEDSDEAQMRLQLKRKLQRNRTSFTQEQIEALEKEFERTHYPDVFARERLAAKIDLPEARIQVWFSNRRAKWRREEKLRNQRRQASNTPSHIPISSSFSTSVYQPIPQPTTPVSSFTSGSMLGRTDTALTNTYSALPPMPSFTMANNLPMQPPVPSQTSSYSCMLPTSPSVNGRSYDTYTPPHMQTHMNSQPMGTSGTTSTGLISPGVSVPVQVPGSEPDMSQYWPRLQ
How it was run: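 DMSO-referenced bidirectional fits of reporter mRNA fluorescence; HepG2 with transient cis-promoter MRTUs, 24 h post-dose, RT-PCR plus capillary electrophoresis detection.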

[9] = ATG_RORE_CIS: Attagene CIS-FACTORIAL HepG2 Assay for human RAR-related Orphan Receptor Element (RORE) (AID 2282959); details: HepG2 Attagene cis-factorial RORE reporter, mRNA; actives raise or lower the signal
How it was run: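 Readout: fluorescent reporter mRNA by RT-PCR plus capillary electrophoresis, 24 h after dosing transfected HepG2 cells. Endogenous transcription factor activity on a cis promoter element is measured. Gain or loss of signal fitted against DMSO.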

[10] = ATG_Sox_CIS: Attagene CIS-FACTORIAL HepG2 Assay for human SRY-box transcription factor (SOX) (AID 2282960); details: HepG2 Attagene cis-factorial SOX reporter, mRNA; actives raise or lower the signal
How it was run: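 Read-out: fluorescent RT-PCR products of SOX1-linked reporter transcripts resolved by capillary electrophoresis, fitted bidirectionally against DMSO. Transiently transfected HepG2 cells, 24 h after chemical exposure, endogenous transcription factor activity.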

[11] = molecular target: Transcription factor Sp1 (Homo sapiens) (UniProt P08047); test: ATG_Sp1_CIS: Attagene CIS-FACTORIAL HepG2 Assay for human Specificity Protein 1 (Sp1) (AID 2282961); details: HepG2 Sp1 cis-reporter transcription, actives raise or lower the signal
Sequence of Transcription factor Sp1 (Homo sapiens) (P08047 whole entry, looked up): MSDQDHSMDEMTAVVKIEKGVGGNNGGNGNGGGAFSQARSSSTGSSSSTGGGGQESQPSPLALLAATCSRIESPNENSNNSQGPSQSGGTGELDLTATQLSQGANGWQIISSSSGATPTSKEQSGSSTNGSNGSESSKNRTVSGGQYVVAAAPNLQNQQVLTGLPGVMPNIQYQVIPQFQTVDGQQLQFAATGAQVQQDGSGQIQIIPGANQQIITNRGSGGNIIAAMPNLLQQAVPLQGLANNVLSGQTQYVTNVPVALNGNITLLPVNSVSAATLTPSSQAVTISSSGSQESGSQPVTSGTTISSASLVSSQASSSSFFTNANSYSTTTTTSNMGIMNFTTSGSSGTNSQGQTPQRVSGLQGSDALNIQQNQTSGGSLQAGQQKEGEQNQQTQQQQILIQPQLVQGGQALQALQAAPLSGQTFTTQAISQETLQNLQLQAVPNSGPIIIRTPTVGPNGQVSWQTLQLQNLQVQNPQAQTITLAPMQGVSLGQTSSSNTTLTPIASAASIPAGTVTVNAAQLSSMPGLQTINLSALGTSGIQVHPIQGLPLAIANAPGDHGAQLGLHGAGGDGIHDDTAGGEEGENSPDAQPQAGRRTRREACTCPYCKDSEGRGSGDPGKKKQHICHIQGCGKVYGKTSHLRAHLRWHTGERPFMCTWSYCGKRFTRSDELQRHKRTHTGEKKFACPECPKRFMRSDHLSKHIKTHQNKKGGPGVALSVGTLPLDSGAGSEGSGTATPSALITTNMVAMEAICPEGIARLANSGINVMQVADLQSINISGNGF
How it was run: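 Read-out: fluorescence of 6-FAM-labeled, HpaI-digested RT-PCR products separated by capillary electrophoresis. HepG2 cells carried transfected cis-element reporter units and were exposed to chemicals for 24 h; gain or loss of signal fitted relative to DMSO.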

[12] = ATG_SREBP_CIS: Attagene CIS-FACTORIAL HepG2 Assay for human Sterol Regulatory Element Binding (SREBP) (AID 2282962); details: HepG2 Attagene cis-factorial SREBP reporter, mRNA; actives raise or lower the signal
How it was run: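 In this cis-format assay, HepG2 liver cells express reporters controlled by promoter elements responsive to native transcription factors. Exposure lasts 24 h; reporter mRNA fluorescence from capillary electrophoresis gives the signal, fitted bidirectionally against DMSO.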

[13] = molecular target: Signal transducer and activator of transcription 3 (Homo sapiens) (UniProt P40763); test: ATG_STAT3_CIS: Attagene CIS-FACTORIAL HepG2 Assay for human Signal Transducer and Activator of Transcription 3 (STAT3) (AID 2282963); details: HepG2, Attagene cis-factorial STAT3 reporter transcription; actives raise or lower the signal
Sequence of Signal transducer and activator of transcription 3 (Homo sapiens) (P40763 whole entry, looked up, the tested form may be a part): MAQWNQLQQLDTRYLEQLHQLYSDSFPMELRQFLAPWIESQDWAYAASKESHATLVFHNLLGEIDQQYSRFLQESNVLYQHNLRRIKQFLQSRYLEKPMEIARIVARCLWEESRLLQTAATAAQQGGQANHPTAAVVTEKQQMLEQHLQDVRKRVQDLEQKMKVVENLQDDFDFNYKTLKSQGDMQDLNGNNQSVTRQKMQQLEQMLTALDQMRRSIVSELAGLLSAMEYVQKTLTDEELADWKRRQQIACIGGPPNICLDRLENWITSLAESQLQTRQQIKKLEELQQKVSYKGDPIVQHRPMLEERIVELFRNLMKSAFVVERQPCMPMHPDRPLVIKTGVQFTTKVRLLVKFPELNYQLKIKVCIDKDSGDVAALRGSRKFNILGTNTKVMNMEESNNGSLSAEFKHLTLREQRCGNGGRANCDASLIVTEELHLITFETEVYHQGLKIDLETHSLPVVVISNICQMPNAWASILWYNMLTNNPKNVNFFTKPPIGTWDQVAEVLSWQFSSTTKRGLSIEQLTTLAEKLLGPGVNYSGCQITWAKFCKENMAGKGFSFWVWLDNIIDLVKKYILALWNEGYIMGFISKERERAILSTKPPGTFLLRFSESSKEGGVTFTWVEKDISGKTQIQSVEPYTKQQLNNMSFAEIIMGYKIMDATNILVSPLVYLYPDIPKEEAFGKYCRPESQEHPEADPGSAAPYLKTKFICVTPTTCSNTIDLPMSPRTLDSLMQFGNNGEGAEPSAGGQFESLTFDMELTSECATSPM
How it was run: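 Fluorescence intensity of 6-FAM-labelled reporter fragments, separated by capillary electrophoresis after RT-PCR, gave the signal. Cells were HepG2 transfected with cis-element reporter units and treated 24 h; fitting was bidirectional relative to DMSO.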

[14] = ATG_TA_CIS: Attagene CIS-FACTORIAL HepG2 Assay for human TA Basal Promoter (AID 2282964); details: HepG2 Attagene CIS-factorial TA basal promoter reporter; actives raise or lower the signal
How it was run: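 Multiplexed mRNA reporter assay, HepG2, 24 h. Reporter cDNA amplified, 6-FAM primer-extended, HpaI-cut, CE-sized; DMSO = negative control and baseline.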

[15] = ATG_TCF_b_cat_CIS: Attagene CIS-FACTORIAL HepG2 Assay for human T-Cell-Factor with beta-catenin (TCF/b-cat) (AID 2282965); details: HepG2 TCF/beta-catenin cis-reporter transcription, actives raise or lower the signal
How it was run: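 HepG2 cells transiently transfected with cis-promoter-driven multiplexed reporter units; reporter mRNA measured 24 h after dosing by RT-PCR, FAM labelling, HpaI digestion and capillary electrophoresis. Bidirectional fitting relative to DMSO baseline.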

[16] = molecular target: Heat shock factor protein 1 (Homo sapiens) (UniProt Q00613); test: ATG_HSE_CIS: Attagene CIS-FACTORIAL HepG2 Assay for human Heat Shock Transcription Factor 1 (HSE) (AID 2282953); details: HepG2 HSE cis-reporter, Attagene RNA transcription; actives raise or lower the signal
Sequence of Heat shock factor protein 1 (Homo sapiens) (Q00613 whole entry, looked up): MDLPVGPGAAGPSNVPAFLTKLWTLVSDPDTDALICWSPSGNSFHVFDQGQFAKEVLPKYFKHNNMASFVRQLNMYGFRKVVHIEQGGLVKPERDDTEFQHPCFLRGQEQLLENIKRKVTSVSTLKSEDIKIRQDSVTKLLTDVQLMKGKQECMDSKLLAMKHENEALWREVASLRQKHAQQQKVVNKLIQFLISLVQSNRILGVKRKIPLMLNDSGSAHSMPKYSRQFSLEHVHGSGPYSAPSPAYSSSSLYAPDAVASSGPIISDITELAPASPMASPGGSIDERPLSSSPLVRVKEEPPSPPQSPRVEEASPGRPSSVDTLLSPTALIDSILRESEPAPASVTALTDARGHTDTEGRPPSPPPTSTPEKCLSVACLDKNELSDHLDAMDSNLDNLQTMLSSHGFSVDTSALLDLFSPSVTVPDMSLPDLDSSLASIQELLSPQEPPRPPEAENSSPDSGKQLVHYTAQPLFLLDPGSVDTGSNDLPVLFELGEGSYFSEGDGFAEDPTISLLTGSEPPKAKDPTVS
How it was run: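 After a 24 h incubation with test chemical, transfected HepG2 cells were harvested for RNA; reporter transcripts were measured by RT-PCR and capillary electrophoresis. Values reflect gain or loss of signal relative to DMSO.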

[17] = ATG_PBREM_CIS: Attagene CIS-FACTORIAL HepG2 Assay for human Phenobarbital-responsive Enhancer Module (PBREM) (AID 2282955); details: HepG2 PBREM cis-reporter, Attagene multiplexed transcription; actives raise or lower the signal
How it was run: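 Reporter mRNA read by RT-PCR, 6-FAM primer extension, HpaI digestion and capillary electrophoresis. Transfected HepG2 cells, 24 h compound exposure. Gain or loss of signal fitted bidirectionally relative to DMSO baseline.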

[18] = ATG_PXRE_CIS: Attagene CIS-FACTORIAL HepG2 Assay for human Pregnane X Receptor Element (PXRE) (AID 2282957); details: HepG2 Attagene CIS-FACTORIAL PXRE reporter, mRNA; actives raise or lower the signal
How it was run: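 After a 24 h chemical incubation, total RNA from transfected HepG2 cells was reverse-transcribed and reporter cDNA amplified, FAM-labeled, HpaI-digested and sized by capillary electrophoresis. DMSO served as baseline for bidirectional curve fitting.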

[19] = ATG_PPRE_CIS: Attagene CIS-FACTORIAL HepG2 Assay for human Peroxisome Proliferator-activated Response Element (PPRE) (AID 2282958); details: HepG2 PPRE cis-element reporter, Attagene transcription factor profiling; actives raise or lower the signal
How it was run: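 Read-out: fluorescent reporter mRNA fragments resolved by capillary electrophoresis after RT-PCR. HepG2 cells carried transiently transfected PPRE-driven cis reporter constructs and were dosed for 24 h; gain or loss of signal fitted relative to DMSO.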

Nc1ccc(-c2ccc(N)c(Cl)c2)cc1Cl
outcome [1]: inactive
outcome [2]: inactive
outcome [3]: inactive
outcome [4]: inactive
outcome [5]: inactive
outcome [6]: inactive
AC50 [7]: 46.5 µM (active)
outcome [8]: inactive
AC50 [9]: 24.3 µM (active)
outcome [10]: inactive
outcome [11]: inactive
outcome [12]: inactive
outcome [13]: inactive
outcome [14]: inactive
AC50 [15]: 4.63 µM (active)

O=CC=O
outcome [1]: inactive
outcome [2]: inactive
outcome [4]: inactive
outcome [5]: inactive
outcome [6]: inactive
outcome [16]: inactive
outcome [7]: inactive
outcome [17]: inactive
outcome [8]: inactive
AC50 [18]: 4.55 µM (active)
outcome [19]: inactive
outcome [9]: inactive
outcome [10]: inactive
outcome [11]: inactive
outcome [12]: inactive
outcome [13]: inactive
outcome [14]: inactive
outcome [15]: inactive

Cc1ccccc1C(=O)Nc1cccc(OC(C)C)c1
outcome [1]: inactive
outcome [2]: inactive
outcome [4]: inactive
outcome [5]: inactive
outcome [6]: inactive
outcome [16]: inactive
outcome [7]: inactive
outcome [17]: inactive
outcome [8]: inactive
AC50 [18]: 2.89 µM (active)
outcome [19]: inactive
outcome [9]: inactive
outcome [10]: inactive
outcome [11]: inactive
outcome [12]: inactive
outcome [13]: inactive
outcome [14]: inactive
outcome [15]: inactive

ClC1=C(Cl)[C@]2(Cl)[C@H]3[C@H]([C@H]4C=C[C@H]3C4)[C@@]1(Cl)C2(Cl)Cl
outcome [1]: inactive
outcome [2]: inactive
outcome [3]: inactive
outcome [4]: inactive
AC50 [5]: 4.66 µM (active)
outcome [6]: inactive
outcome [16]: inactive
AC50 [7]: 3.77 µM (active)
outcome [17]: inactive
outcome [8]: inactive
AC50 [18]: 1.6 µM (active)
outcome [19]: inactive
outcome [9]: inactive
outcome [10]: inactive
outcome [11]: inactive
outcome [12]: inactive
outcome [13]: inactive
outcome [14]: inactive
outcome [15]: inactive

COc1cc(-c2ccc(N)c(OC)c2)ccc1N
AC50 [2]: 53.6 µM (active)
outcome [2]: inactive
outcome [3]: inactive
outcome [4]: inactive
outcome [5]: inactive
outcome [6]: inactive
outcome [16]: inactive
AC50 [7]: 49.7 µM (active) and 57.9 µM (active)
AC50 [17]: 29.2 µM (active)
outcome [17]: inactive
AC50 [8]: 19.9 µM (active)
outcome [8]: inactive
AC50 [19]: 43.9 µM (active) and 11.8 µM (active)
AC50 [9]: 15.7 µM (active) and 33.6 µM (active)
outcome [10]: inactive
AC50 [11]: 19.8 µM (active)
outcome [11]: inactive
AC50 [12]: 7.03 µM (active) and 39.9 µM (active)
outcome [13]: inactive
outcome [14]: inactive

COc1cc(OC)nc(NC(=O)NS(=O)(=O)c2ncccc2C(=O)N(C)C)n1
outcome [1]: inactive
outcome [2]: inactive
outcome [4]: inactive
outcome [5]: inactive
outcome [6]: inactive
outcome [16]: inactive
outcome [7]: inactive
outcome [17]: inactive
outcome [8]: inactive
outcome [18]: inactive
outcome [19]: inactive
outcome [9]: inactive
outcome [10]: inactive
outcome [11]: inactive
outcome [12]: inactive
outcome [13]: inactive
outcome [14]: inactive

COC(=O)Cc1ccccc1
outcome [2]: inactive
outcome [3]: inactive
outcome [4]: inactive
outcome [5]: inactive
outcome [6]: inactive
outcome [16]: inactive
outcome [7]: inactive
outcome [17]: inactive
outcome [8]: inactive
outcome [18]: inactive
outcome [19]: inactive
outcome [9]: inactive
outcome [10]: inactive
outcome [11]: inactive
outcome [12]: inactive
outcome [13]: inactive
outcome [14]: inactive
